Source: PubChem
Compounds with a hit are over-represented: about 2.3% of the library has one in this group of screens.
CHO-K1 Ca ag: M1 agonist counterscreen hit in parental CHO-K1 cells. activation, % at 3 µM. Fluo-8 calcium fluorescence; scaled to maximal ATP response, vehicle zero. 0.48% of 360,000 active; in the data active = activation above about 15%;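 also: untransfected CHO-K1 host cells lacking M1 receptor as counterscreen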
M1 ag: agonists of human M1 muscarinic receptor. 0.33% of 360,000 active. CHO-K1 hM1, Fluo-8 calcium fluorescence, agonist mode; 0% DMSO, 100% acetylcholine EC100. activation, % at 3 µM. P11229. AID 588814;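 active = activation above the run's mean compound activation plus 3 SD, cut at about 16% in these data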;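 also: peak over basal fluorescence ratio within a 140 s kinetic read after compound addition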
Target sequence (P11229 whole entry, looked up): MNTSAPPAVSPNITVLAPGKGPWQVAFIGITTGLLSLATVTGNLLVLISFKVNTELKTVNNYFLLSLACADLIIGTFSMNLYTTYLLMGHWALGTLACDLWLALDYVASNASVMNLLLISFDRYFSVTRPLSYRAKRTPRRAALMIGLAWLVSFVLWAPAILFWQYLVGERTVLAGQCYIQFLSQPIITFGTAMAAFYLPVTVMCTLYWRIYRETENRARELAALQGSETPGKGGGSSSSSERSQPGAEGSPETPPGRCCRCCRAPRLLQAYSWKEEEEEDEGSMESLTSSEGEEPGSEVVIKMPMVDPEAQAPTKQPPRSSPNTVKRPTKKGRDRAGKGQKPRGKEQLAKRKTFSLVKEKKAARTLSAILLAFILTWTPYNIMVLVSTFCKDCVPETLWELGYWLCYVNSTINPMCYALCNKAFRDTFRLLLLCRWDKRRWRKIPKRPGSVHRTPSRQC
CHO-K1 Ca antag: counter-screen for M1 antagonists: effect in parental CHO-K1 cells; ATP-induced calcium, Fluo-8 fluorescence; inhibition, % at 3 µM; 0.6% of 360,000 active; AID 602250;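 active = inhibition above a per-plate cutoff, the plate's mean sample inhibition plus 3 SD, cut at about 24% in these data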;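 also: 0% = DMSO plus EC80 ATP and 100% = DMSO alone without ATP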
M1 PAM parental: counter-screen for M1 PAMs: effect in parental CHO-K1 cells. ATP EC20, Fluo-8 calcium fluorescence; 0% at ATP EC20, 100% at ATP max. activation, % at 3 µM. 0.02% of 360,000 active. AID 602247;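 active = activation above the run cutoff, the mean activation of all test compounds plus 3 SD, cut at about 40% in these data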;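 also: peak over basal fluorescence ratio in a 140 s read after ATP addition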
M1 PAM: potentiates human M1 receptor response to acetylcholine. CHO-K1 hM1, Fluo-8 calcium fluorescence, ACh EC20; 0% = ACh EC20, 100% = maximal ACh. 0.088% of 360,000 active. activation, % at 3 µM. P11229. AID 588819; in the data active = activation above about 19%, passing the limit was not always enough
CHRM1 antagonist: antagonists of human M1 muscarinic receptor | CHO-K1 hM1, Fluo-8 calcium fluorescence, ACh EC80 antagonist | inhibition, % at 3 µM | 1.3% of 360,000 active | AID 588852;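 active = percent inhibition above its own plate's cutoff, namely the mean of that plate's compound wells plus 3 SD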;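 also: peak over basal fluorescence ratio during 140 s after agonist addition; 0% = ACh EC80 plus DMSO and 100% = DMSO alone without agonist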
Numbers without * were called inactive; · = no result shown.

SMILES | CHO-K1 Ca ag | M1 ag | CHO-K1 Ca antag | M1 PAM parental | M1 PAM | CHRM1 antagonist
Nc1nc2ccc(Cl)cc2cc1C(=O)NCCc1c[nH]c2ccccc12 | 11.6 | · | 15.7 | -5.1 | · | ·
COCCCNC(=O)c1ccccc1Sc1ccc(NC(C)=O)nc1 | -0.3 | -6.3 | 23.8* | -13.6 | 3.7 | -2.1
CN1CCN(c2nc(-c3cccs3)cc(C(F)(F)F)n2)CC1 | 1.7 | -3.5 | -9.6 | 19.7 | -21.2 | 70.5*
C[C@H](CO)N1C[C@H](C)[C@@H](CN(C)S(C)(=O)=O)Oc2ccc(NC(=O)CCN3CCOCC3)cc2C1=O | 0.2 | -2.1 | -12.9 | 12.2 | 5.3 | -9.0
CCOc1cc(CNn2cnnc2)cc(Br)c1OCC(=O)NC1CCCCC1 | -0.3 | -2.3 | 28.6* | -8.8 | 3.1 | 8.9
O=C(COC(=O)c1ccc(F)cc1Cl)NC(=O)NC1CCCC1 | 0.1 | -4.5 | 1.6 | 3.6 | 1.2 | -3.3
CCc1nnc(NC(=O)C2CCCN2C(=O)Nc2ccccc2)s1 (stereo not given) | 20.5* | -5.5 | -0.8 | 14.4 | 12.1 | -12.7
CC(C)OC(=O)CC1C(=O)NCCN1C(=S)NC(=O)c1cccs1 (stereo not given) | 0.3 | -2.8 | -0.6 | -1.1 | -2.9 | 6.6
CCC(C)c1ccc(OCC(=O)Nc2ccc3c(c2)C(=O)NC3=O)cc1 (stereo not given) | 2.1 | 1.7 | 2.9 | 14.4 | -0.3 | 0.9
O=c1cc(C(F)(F)F)nc(SC/C=C/c2ccccc2)[nH]1 | 0.5 | 1.3 | -1.0 | -9.6 | -2.9 | 5.0
O=C(Nc1nc(-c2ccccc2)cs1)c1ccc(N2CCOCC2)c([N+](=O)[O-])c1 | 12.3 | -0.4 | 25.4* | -1.9 | -17.5 | 36.8
O=C(O)c1ccc(NC(=O)C2(c3ccccc3)CCCC2)cc1 | 0.3 | -0.8 | -8.2 | 10.2 | 1.4 | 5.4
CC(C)(C)C(=O)NC(=S)Nc1sc2c(c1C(N)=O)CCC2 | -0.1 | -2.7 | 4.0 | -12.9 | 2.9 | 2.3
CC(=O)Nc1cccc(-c2nc3ccc(NC(C)=O)cc3s2)c1 | 1.1 | -5.1 | -9.5 | 22.0 | 8.0 | 5.2
CN(C)CCNC(=O)C(c1ccccc1)c1ccccc1 | 0.5 | -7.4 | -1.3 | 9.7 | -15.2 | 16.6
CN1CCS/C1=C\C=C1/SC(=S)N(CC(=O)O)C1=O | 39.6* | 11.7 | 10.6 | 7.0 | -8.1 | 6.3
O=CNCCCc1nc2ccccc2n1Cc1ccccc1 | 0.0 | -2.0 | 36.4* | -7.2 | 14.1 | -6.1
CN1CCC(Oc2ccc(Sc3ccccc3)cc2)CC1 | 2.4 | 12.4 | -6.1 | 11.5 | -0.8 | 10.8
COC(=O)[C@@]1(C(C)C)N=C(c2cc(OC)c(OC)c(OC)c2)[C@]2(O1)C(=O)N(C)c1ccccc12 | 0.4 | · | -10.8 | 6.7 | · | ·
CC(=O)OCCCCCCCCCCC[N+]1(C)CCCCC1 | 0.0 | -5.9 | -5.8 | 5.5 | -22.8 | 64.7*
COc1ccc(NC(=O)C2Cc3c(-c4cccc(C(C)=O)c4)ccnc3O2)cc1OC (stereo not given) | 2.4 | 6.3 | 23.9* | -16.5 | -5.1 | 6.3
COc1ccc(NC(=O)c2ccccc2NS(=O)(=O)c2ccc(CNC(C)=O)cc2)c(OC)c1 | 0.8 | -6.8 | 3.5 | 2.9 | 16.3 | -16.9
OCC1(CCc2ccccc2)CCN(C/C=C/c2ccccc2)CC1 | 21.2* | -8.0 | -12.1 | 30.1 | -24.3 | 24.8
COc1ccccc1/C=C/CN1CCCC(CO)(CCc2ccccc2)C1 (stereo not given) | 0.8 | -8.3 | -0.4 | 12.1 | -17.9 | 18.6
O=S1c2ccccc2Nc2ccccc21 | 0.4 | -5.5 | -10.6 | 8.9 | 27.1* | 1.3
SMILES | CHO-K1 Ca ag | M1 ag | CHO-K1 Ca antag | M1 PAM parental | M1 PAM | CHRM1 antagonist
CCOc1ccc(NS(=O)(=O)c2ccc(C(=O)NCC3(N(C)C)CCCCC3)cc2)cc1 | 19.4* | 8.3 | 10.3 | -2.8 | 5.7 | 6.3
COc1cc(C[C@@H]2C(=O)OC[C@H]2Cc2ccc(OC)c(OC)c2)ccc1O | 11.8 | 3.3 | 4.4 | 4.8 | -23.5 | 49.6*
COc1ccccc1CCNC(=O)C(=O)Nc1cc2c3c(c1)CC(=O)N3CCC2 | 1.0 | -5.6 | -4.2 | -22.4 | 0.3 | -0.2
CN(C)S(=O)(=O)c1cccc(NC(=O)c2ccc(S(=O)(=O)N3CCCC3)cc2)c1 | 1.7 | -3.6 | -4.9 | 5.3 | -11.6 | 9.9
O=C(NNC(=S)NC(=O)c1ccccc1[N+](=O)[O-])c1ccccc1[N+](=O)[O-] | 1.0 | -4.4 | -10.8 | 29.2 | 8.9 | -2.2
O=C(N/C(=C/c1ccccc1Cl)C(=O)N1CCCCC1)c1ccco1 | 1.3 | -0.8 | -3.3 | 3.5 | 5.2 | -4.5
N#Cc1c(-c2ccccc2Cl)cc(C2CC2)nc1N | 25.3* | 42.4* | -16.8 | 42.6* | 8.1 | -3.4
Cc1cc(Cl)c(OCCOCCN2CCN(C)CC2)c(Br)c1 | 0.6 | -10.4 | 15.8 | -10.3 | -8.3 | 15.2
CCCCCCn1c(=O)[nH]c2nc3cc(N)c(C)cc3nc2c1=O | 59.8* | 60.8* | 28.6* | -10.3 | -22.3 | 32.3*
COC(=O)C1=C(C)N(Cc2ccccc2)C(=NCCN2CCOCC2)N[C@H]1CCc1ccccc1 | 0.9 | -11.6 | -15.2 | 14.3 | 8.8 | -7.3
COc1ccc2c(c1OC)C(=O)OC2 | 0.2 | 8.6 | 7.7 | -14.6 | 8.8 | 1.0
COc1ccc2cc(C#N)c(SCC(=O)NNC(=O)Cc3ccccc3)nc2c1 | 0.2 | -4.6 | -2.4 | 15.2 | 1.3 | -1.4
COc1ccc(NS(=O)(=O)c2ccc(OCC(=O)N3CCCC3)cc2)cc1 | 17.3* | 4.2 | -7.0 | 20.2 | -2.4 | 2.7
Cc1ccc(-c2cc(-c3ccccc3)[nH]c(=S)c2C#N)cc1 | 0.4 | -2.1 | 0.4 | 8.4 | 5.4 | -5.8
COc1ccc(-c2c(-c3ccc(O)cc3O)n[nH]c2C(F)(F)F)cc1 | -0.1 | 5.0 | 11.8 | -19.8 | 17.3 | 2.6
c1ccc(-c2ccccc2OCCCCN2CCCCC2)cc1 | 6.7 | -11.2 | -6.4 | 17.6 | -26.2 | 32.3*
COc1ccc(NC(=O)c2cccc(N3C(=O)C4C5C=CC(C6CC56)C4C3=O)c2)c(OC)c1 (stereo not given) | 18.0* | 5.1 | -2.7 | 16.4 | -3.6 | 1.3
Cc1cc(OCCCCN2C(=O)NC(C)(C)C2=O)ccc1[N+](=O)[O-] | 17.0* | -1.6 | -4.6 | -4.3 | -10.4 | 7.6
COc1ccc2c(c1)CCC1C2CCC2(C)C(O)C(=O)CC12 (stereo not given) | 0.8 | -2.9 | -7.9 | 10.5 | -4.6 | 4.4
CCOC(=O)c1c(C)nc2sc(C(=O)Nc3ccc(C(C)=O)cc3)c(N)c2c1-c1ccc(OC)cc1 | 1.6 | -2.3 | 8.0 | -2.9 | -8.8 | 37.6*
